B1: ENSMUSG00000022095.265|Fam160b2|1:16;55:75;122:126 (ssRNA)
RNA: GGGAGUUCUACAGUCCGACGAUCGCUUCGAUAUCCGCAUGCUAACACACACACACACACAGAGAGAGAGAGAGAGAGCGAGCUAUGAAUGAAUGUGACACACACACACACACACACACAGAGAGAGAGAGAGAGAGAGAGAGCUGUGAGUACACAUGGGUGCUGCACACGGACAGGAGCAGAUCUUGGUGGAGUGGGUCUACACUUGAGAUUUGUACUCGUUUGAGAGGCUGGGCAAUACUCAAUGCACUUUGGCAUUUGCAUGGUGUCUUCACAACAGCACAGCAAUAAACAUUGUGAUUGUCUCUUGCGGUCGCACUAGUGUGGAAUUCUCGGGUGUCAAGG
B2: ENSMUSG00000022095.264|Fam160b2 (ssRNA)
RNA: GGGAGUUCUACAGUCCGACGAUCGCUUCGAUAUCCGCAUGCUAUGUGUGUGUGUGUGUGUGUGUGAGAGAGAGAGAGAGAGAGCGAGCUAUGAAUGAAUGUGAGUGUGUGUGUGUGUGUGUGUGAGAGAGAGAGAGAGAGAGAGAGAGCUGUGAGUACACAUGGGUGCUGGUGUGGGACAGGAGCAGAUCUUGGUGGAGUGGGUCUACACUUGAGAUUUGUACUCGUUUGAGAGGCUGGGCAAUACUCAAUGCACUUUGGCAUUUGCAUGGUGUCUUCACAACAGCACAGCAAUAAACAUUGUCUCUUGCGGUCGCACUAGUGUGGAAUUCUCGGGUGUCAAGG
B3: ENSMUSG00000022095.267|Fam160b2 (ssRNA)
RNA: GGGAGUUCUACAGUCCGACGAUCGCUUCGAUAUCCGCAUGCUAUGUGAGAGAGAGAGAGAGAGAGCGAGCUAUGAAUGAAUGUGAGUGUGUGUGUGUGUGUGUGUGAGAGAGAGAGAGAGAGAGAGAGAGCUGUGAGUACACAUGGGUGCUGGUGUGGGACAGGAGCAGAUCUUGGUGGAGUGGGUCUACACUUGAGAUUUGUACUCGUUUGAGAGGCUGGGCAAUACUCAAUGCACUUUGGCAUUUGCAUGGUGUCUUCACAACAGCACAGCAAUAAACAUUGUGAUUGUGUGGACAUGCUGCUCUUGCGGUCGCACUAGUGUGGAAUUCUCGGGUGUCAAGG
B4: ENSMUSG00000022095.266|Fam160b2 (ssRNA)
RNA: GGGAGUUCUACAGUCCGACGAUCGCUUCGAUAUCCGCAUGCUAUGUGUGUGUGAGAGAGAGAGAGAGAGAGCGAGCUAUGAAUGAAUGUGAGUGUGUGUGUGUGUGUGUGUGAGAGAGAGAGAGAGAGAGAGAGAGCUGUGAGUACACAUGGGUGCUGGUGUGGGACAGGAGCAGAUCUUGGUGGAGUGGGUCUACACUUGAGAUUUGUACUCGUUUGAGAGGCUGGGCAAUACUCAAUGCACUUUGGCAUUUGCAUGGUGUCUUCACAACAGCACAGCAAUAAACAUUGUGAUUGUGUGGACCUCUUGCGGUCGCACUAGUGUGGAAUUCUCGGGUGUCAAGG
B5: ENSMUSG00000022095.262|Fam160b2 (ssRNA)
RNA: GGGAGUUCUACAGUCCGACGAUCGCUUCGAUAUCCGCAUGCUAUGAAUGUGAGUGUGUGUGUGUGUGUGUGUGUGUGAGAGAGAGAGAGAGAGAGCGAGCUAUGAAUGAAUGUGAGUGUGUGUGUGUGUGUGUGUGAGAGAGAGAGAGAGAGAGAGAGAGCUGUGAGUACACAUGGGUGCUGGUGUGGGACAGGAGCAGAUCUUGGUGGAGUGGGUCUACACUUGAGAUUUGUACUCGUUUGAGAGGCUGGGCAAUACUCAAUGCACUUUGGCAUUUGCAUGGUGUCUUCACAACAGCACAGCCUCUUGCGGUCGCACUAGUGUGGAAUUCUCGGGUGUCAAGG
B6: ENSMUSG00000032194.73|Kank2|146:150 (ssRNA)
RNA: GGGAGUUCUACAGUCCGACGAUCGCUUCGAUAUCCGCAUGCUAUUUGAAUGUCACUGGAAUGUUACAGUGUCUAUUGUCUCCUCAUCUUUACAGCAGGUCUCCACAAAGCCUGCUCACCACCCUUUGUCACCUCAUUUCAUUGUCUAGUGUACAAUAGGGUCUUGUCCACUGCCCUCCACCUCCAGACACACACUUCAGGGCCUGGGGUGUCUCUUGUGAUUGCUUUACAGAAUAAGAUUGCCGUACCUUAGCCGCCUGCCUCCAGUCAGAAAGCAGUGUUUUCAUUUGCCUUUUUCCUUUCUCUCUUGCGGUCGCACUAGUGUGGAAUUCUCGGGUGUCAAGG
B7: ENSMUSG00000058297.497|Spock2|151:155 (ssRNA)
RNA: GGGAGUUCUACAGUCCGACGAUCGCUUCGAUAUCCGCAUGCUAGGUUGGAGAGAGUAAAUGUGCCUUGAGAGACCACUCAGAGGUCCCAGGAGGAACGGGGGCGGGGCUUAGCCUGGGAGUUCUGGCAGGAGGCAAAGUUGGUGAGAGUCCUGGGACAUCUUACCCCCAGUGUUCCACAGGAGUCGUGACCACCACACAUGGGUGGGCACAGGUCUGCCUUGCUCCAGCCCCCUCCCUUGGUUUCUGUUGGUACCCAUUUGGCUUUUAUCUGCUUUCUGCUUCACCACUAAGUGCGUAGGUGGCUCUUGCGGUCGCACUAGUGUGGAAUUCUCGGGUGUCAAGG
B8: ENSMUSG00000061578.971|Ksr2 (ssRNA)
RNA: GGGAGUUCUACAGUCCGACGAUCGCUUCGAUAUCCGCAUGCUAGGAAGGUAGUUUUCCCCCAGAAAGUCCCUUCUAAUAAACAUUGAUGACUUUAGAAUCCAUGACUCAGAAUUUUCCAGAGACCCAAUCCCUCGGGGUCCACUUAGUGAUGGGACCAUACAAGAGUUUAUUUCCAAUUAGAGAAUUGGGUCAACUGGGAAAGGCUUCUUUCCUGGUAACCCUGCUACUGAUACUAUGUUGAAACAGGAAUCGACUCUAACUGCUUUUUGGCCUCUUCCCUGCACGGGAGUCUCAAAAUCAAGCUCUUGCGGUCGCACUAGUGUGGAAUUCUCGGGUGUCAAGG
B9: ENSMUSG00000058297.456|Spock2 (ssRNA)
RNA: GGGAGUUCUACAGUCCGACGAUCGCUUCGAUAUCCGCAUGCUAUCACACAGGUCAGAUUAUUGUCGGUCCUGCGGGCCUCAUCCUUGAAUAAGCUGCCUGCCCAGUUCCUCCAUCCGUGUUCCUGCCUGCUCCCGUUCCCUUGUUGCGGGCAGGAGAGGUAGGGCUGUGUUGGAAAGAGUUCAACCAAAUUACGGCAGCACCACAUCUUGCCGAGCCCUGGAGCUGCCCUACUAAGAGCCUCCUUAGCCCUGGGUGCUGGGAAGGAUGGUGUACGUUGGGGAAGUUUGAGGUUGGAGAGAGUACUCUUGCGGUCGCACUAGUGUGGAAUUCUCGGGUGUCAAGG
B10: ENSMUSG00000029028.209|Lrrc47 (ssRNA)
RNA: GGGAGUUCUACAGUCCGACGAUCGCUUCGAUAUCCGCAUGCUACAGCAGCUGCACAGAGGACUUGGUGGCCCCGUGCCUUGCCAUCUGGCUGAGAAGAGAACCAGACCCUCAGCCUUCCCCCUCGACACCUUCUCGUUGGUGACCUCUGACCUUAAAGGACCAUUUCUACCUUCUGUAAAAGAACACCUGUUUGGGGUUGCGUGCGGCUUUCAUCCUAAGGCCGUGCGAGAGCCGUUAGCUGUCAGAACUAGUGAAGCUCCAGGCUCCUCGUGGCAGACCCUGGACAACGCUGGUAGCUGUUCCUCUUGCGGUCGCACUAGUGUGGAAUUCUCGGGUGUCAAGG
B11: ENSMUSG00000029636.505|Wasf3|28:32 (ssRNA)
RNA: GGGAGUUCUACAGUCCGACGAUCGCUUCGAUAUCCGCAUGCUAAUCAUUUAUGAGCAUAGGAUGAUGAGGCACACAAAGCUUUGUAAUAUUUUCAGCAGAAAUGCGUGAUACAUUUGAAUCCAUUGAGGUCUGGAGGGAGGGUAUCAGCCAGAGUAGCAAGGCGGUUUUGUUUAUUUGUUUGUUUUUUUGUUUGUUUGUUUUAUGAAGGAGAGUAUCUGUUAUCUUGCAGUAUUAUCAAUGCAGUUGUAAAUUGAAUCUAAAGUGGUAUUUAAAACUGUCAAACAAUUUUUAAUCUGUUUGUACUCUUGCGGUCGCACUAGUGUGGAAUUCUCGGGUGUCAAGG
B12: ENSMUSG00000031028.267|Tub (ssRNA)
RNA: GGGAGUUCUACAGUCCGACGAUCGCUUCGAUAUCCGCAUGCUAUGCUUUGAAAUAGAUAUGUUUGGAAACGCUAAGUAGAAGUUUAAAAAGUAGAGUCAUGUAGAGUCAUGCUUUGAAUAUGUGGGUCAUGCUUUAGAUAUGAAGAGGCUAUGCAGGUAAGGAGGCUGGAUUGAUGUAAAUGGAAGUAGUACUUUAAGAAAGCUCUAGAUUUCCCAGGUUGGACACUCGACGAAAGGCACACCUGCUGCAGCAGGUUCUGACACACCUGAGCCAUACAUUGCCAUCAGAGAACCCUCAGCGAGCUCUUGCGGUCGCACUAGUGUGGAAUUCUCGGGUGUCAAGG
B13: ENSMUSG00000043670.108|Diras1 (ssRNA)
RNA: GGGAGUUCUACAGUCCGACGAUCGCUUCGAUAUCCGCAUGCUACUUUCACCUGAUCCUGUCCUUUCCCCGUGACCUCUGACCUGUGGCCUUCCCUGGGUCCAGAACACCCCUGUCCUCUCCUGUCUGCACACCAGGGUGGAUGGGCCCGAGGGCUGGGCCUCAGGCACCAGGCAAUAAACACAGGGCCUGCAGCAAUGCCCUGGCCACCCCGAGUACCACCUCUGGAAUAGCAGACGCCCACAGCACAAGCCCAGGACUGUCCCUUCAGGGGAGGCACACUGGAACCCUGAACUUGGAGUGUGCUCUUGCGGUCGCACUAGUGUGGAAUUCUCGGGUGUCAAGG

The results in this text go back to article PMC12864922, “TDP-43 directly inhibits mRNA accumulation in neurites through modulation of mRNA stability”.

Whole data set: some 9,900 sequences, median “r (bound/input frequency ratio)” near 0.7, cut for the highest 2% near 6.5. The sample holds the highest values, similar sequences and a random draw of the others, so the mix is not that of the screen.

Sequence of TDP-43 (Q13148 whole entry): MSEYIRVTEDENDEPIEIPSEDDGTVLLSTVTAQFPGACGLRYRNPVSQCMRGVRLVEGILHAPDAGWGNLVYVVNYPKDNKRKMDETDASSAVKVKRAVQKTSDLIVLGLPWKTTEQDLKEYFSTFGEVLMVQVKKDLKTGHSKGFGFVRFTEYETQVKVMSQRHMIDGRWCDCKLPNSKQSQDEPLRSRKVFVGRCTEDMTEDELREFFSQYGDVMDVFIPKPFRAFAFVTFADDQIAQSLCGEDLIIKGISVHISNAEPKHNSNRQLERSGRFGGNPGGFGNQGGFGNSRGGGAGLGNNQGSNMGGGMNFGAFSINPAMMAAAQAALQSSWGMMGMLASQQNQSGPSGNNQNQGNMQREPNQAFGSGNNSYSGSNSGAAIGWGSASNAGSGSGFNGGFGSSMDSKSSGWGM

This assay addresses TDP-43 (Homo sapiens, UniProt Q13148 1-414). The assay can be described thus: RNA Bind-n-Seq with designed 260-mer pool; 25 mM Tris-HCl, 150 mM KCl, 3 mM MgCl2, BSA (printed 500 mg/mL), 20 units/mL SUPERase IN; pH not stated; 500 nM RNA pool, 1 h, 4 C; TDP-43 5, 50, 500 nM; high values mean tight binding. Particulars: protein: recombinant; tags: SBP (GST cleaved off with PreScission; pGEX-GST-SBP). In a few lines: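 Binding (R) is the ratio of each oligo's mapped-read-normalized abundance in the bound fraction to its abundance in the input. To obtain it, SBP-tagged recombinant TDP-43 (5, 50 or 500 nM) on streptavidin beads was incubated with 500 nM of an in vitro-transcribed 260-nt 3′ UTR oligo pool for 1 h at 4 °C in 25 mM Tris-HCl, 150 mM KCl, 3 mM MgCl2, BSA and SUPERase IN. The RNA retained after washing was released with biotin, then reverse transcribed, amplified by PCR and sequenced.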
Consider B1, for which the binding signal was 5.93 R (bound/input frequency ratio).

B2: the binding signal is 5.78 R (bound/input frequency ratio).

On to B3, for which the binding signal was 5.01 R (bound/input frequency ratio).

As for B4, the binding signal is 7.33 R (bound/input frequency ratio).

As for B5, the binding signal is 9.41 R (bound/input frequency ratio).

Consider B6, for which the binding signal was 1.55 R (bound/input frequency ratio).

With B7, the binding signal was 2.24 R (bound/input frequency ratio).

Take B8: the binding signal is 0.299 R (bound/input frequency ratio).

As for B9, the binding signal is 0.782 R (bound/input frequency ratio).

Consider B10, for which the binding signal is 0.424 R (bound/input frequency ratio).

For the molecule B11, the binding signal was 0.502 R (bound/input frequency ratio).

On to B12, for which the binding signal was 2.93 R (bound/input frequency ratio).

Regarding B13, the binding signal is 1.22 R (bound/input frequency ratio).
